From PubChem BioAssay AID1241 (SRMLSC, 2008)
Screen size: about 1,200 compounds; about 840 (70%) were called active. How the calls were made is not given here. So high a share suggests a set chosen from earlier hits. The list is a sample of the results. Measured potencies and affinities stand elsewhere.

Experiment: compounds inducing NF-kB luciferase expression – cell-based, SH-SY5Y, dose response (AID 1241)
Details: SH-SY5Y NF-kB promoter luciferase reporter; series mostly up to 30 µM; fold induction over control: at the top concentration

Fold induction over control, inactive:
Cc1ccn2cc(CSc3ccccc3)nc2c1 11.4
CCSc1nnc(NC(=O)c2ccc(C)cc2)s1 9.12
Cc1ccc(-c2cc(-c3ccccc3C)[nH]n2)c(O)c1 15.7
Cc1nc(N2CCCCC2)c2c(-c3cccs3)csc2n1 1.02
Cc1ccc(C(=O)Oc2oc(-c3ccco3)nc2C=Nc2ccc(Cl)cc2)cc1 13.7
O=c1[nH]c(-c2ccco2)nc2sc3c(c12)CCCC3 12.5
c1ccc(-c2ccc(-c3nc(-c4cccnc4)no3)cc2)cc1 9.39
CC(=O)Nc1ccc2oc(-c3ccccc3)nc2c1 13.2
C=CCSC(=C(C#N)C#N)c1cc2c([nH]1)CCCC2 4.8
Cc1ccc(-n2c(C)cc(C(=O)CSc3nncs3)c2C)cc1 8.62
Cc1ccc(C(=O)/C=C/c2cn(CN3CCN(C)CC3)c3ccccc23)cc1 10.2
OCCC1CN(Cc2ccc3nsnc3c2)CCN1C1CCCC1 (stereo not given) 1.05
C/C(=N\OC(=O)NC(C)C)c1sc(-c2ccc(Cl)cc2)nc1C 2.38
C/C(=N\O)c1sc(-c2ccccc2)nc1C 11.8
Cc1ccc(Nc2nc3ccccc3[nH]2)nc1 7.12
Cc1ccc2c(c1)C(=NC1CCCCC1)c1cc3ccccc3nc1-2 10.2 [at 15 µM]
Cc1ccccc1C(=O)Nc1cccc(NC(=O)Cn2cnc3c(=O)n(C)c(=O)n(C)c32)c1 1.64
CCOC(=O)c1cc(C(=O)Nc2cccc(C)c2)nn1C 13.1
CCc1ccc(NC(=O)c2onc(C)c2Cl)cc1 11.8
COc1ccccc1C(=O)O/N=C(\N)c1ccc(Cl)cc1 7.26
N/C(=N\OC(=O)c1ccc(Br)cc1)c1ccccc1 6.72
Cc1ccc(/C(N)=N/OC(=O)c2ccc(F)cc2)cc1 5.54
N/C(=N\OC(=O)c1ccccc1Cl)c1cccnc1 8.85
Cc1cc(/C=N/NC(N)=S)c(C)n1-c1ccc(Cl)c(Cl)c1 4.51
COc1cccc(C(=O)Nc2ccc(C3CC3(Cl)Cl)cc2)c1 (stereo not given) 7.84
Cc1onc(-c2c(F)cccc2Cl)c1C(=O)OCn1nnc2ccccc2c1=O 1.99
COc1c(Cl)cc(Cl)cc1/C=C/C(=O)c1ccc(NC(=O)c2cccs2)cc1 15.2 [at 15 µM]
Cc1ccc(Nc2n[nH]c(C)c2[N+](=O)[O-])cc1C 12.6
Oc1cccc2ccc(/C=C/c3c(F)cccc3Cl)nc12 8.92
COc1cc(NC(=O)CSc2nc3ccccc3cc2C)c(C(=O)O)cc1OC 1.1
O=C(CCc1nnc(CCCc2ccccc2)o1)NC(C1CC1)C1CC1 8.51
N/C(=N\OC(=O)Cc1cccc2ccccc12)c1ccccn1 3.49
N/C(=N\OC(=O)COc1cc(Cl)c(Cl)cc1Cl)c1ccccn1 12.6
N#Cc1cc2ccccc2nc1SCc1ccccn1 9.71
Clc1ncccc1-c1nnn(-c2ccccc2)n1 11.5
Fc1ccc(-n2nnc(-c3cccnc3Cl)n2)cc1 12.6
Cc1csc(NC(=O)NC2(C(F)(F)F)Oc3ccccc3O2)n1 3.83
CC(C)c1ccc(NC(=O)c2csnn2)cc1 12.2
CC(=O)Nc1ccc(N=Nc2ccc(O)cc2)cc1 14.6
Cc1ccc(NC(=O)Nc2ccc3c(c2)nc(C)n3C)cc1 11.6
COc1ccc(NC(=O)c2noc3c2CCCCC3)cc1 11.6
CS(=O)(=O)c1ccc(C(=O)OCc2nnc(-c3ccc(Cl)cc3)o2)cc1[N+](=O)[O-] 1.33
Cc1nn(C)cc1/C=C/C(=O)c1cccs1 12.8
COc1ccc(/C=C/C(=O)c2ccccc2)c(OC)c1 15.5
C(=C\c1nc(-c2ccccc2)no1)/c1ccccc1 14.1
CNc1oc(/C=C/c2ccccc2)nc1C#N 8.72
CCc1ccc(-c2nn(-c3ccccc3)cc2CSC(=N)N)cc1 5.16 [at 7.5 µM]
O=C(Nc1ccc2c(c1)OCCO2)c1cccs1 9.77
Cc1cccc(-c2noc(-c3ccc(Cl)cc3[N+](=O)[O-])n2)c1 13.6
Cc1ccccc1-c1noc(-c2ccccc2F)n1 12.3
COc1ccc(-c2cc(=O)c3cc(C)ccc3[nH]2)cc1 7.13
CCOC(=O)c1sc(-c2ccc(OC)cc2)cc1N 15.4
Nc1nc(-c2ccc3c(c2)CCCC3)cs1 13.8
N#CC(=C1CCCC1)c1nc(-c2ccccc2)cs1 9.56
O=c1oc2cc(Br)ccc2n1CSC1=NCCS1 9.98
CCCCOC(=O)Nc1ccc2c(C)cc(=O)oc2c1 9.2
O=C(Nc1ccc(Cl)cc1)c1ccc(Br)cc1F 12.2
Cc1ccc(C(=O)Nc2ccc3c(c2)nc2n3CCSC2)cc1 10.4
CN1C(=O)/C(=C\C=C2/CCCN2C)N(C)C1=S 2.4
Nc1nonc1-c1noc(COc2ccccc2Cl)n1 15.9
COc1ccc(C(=O)NNC(=S)Nc2ccccc2)cc1 10.9
Cc1cccc(Nc2nc3c(s2)CCCC3)c1 11.4
COc1ccccc1CNc1ccc(CNc2ncn[nH]2)cc1 1.24
Oc1ccccc1CNc1ccc(Br)cn1 6.26
O=C(NCCCn1ccnc1)c1cc(-c2ccccc2)on1 12.3
O=C(NCCCN1CCOCC1)c1cc(-c2cccs2)on1 8.03
O=C(Cc1cn2ccsc2n1)OCc1ccccc1 2.43
Cc1csc2nc(CSc3ccc(Cl)cc3)cn12 10.2
CCOc1cccc2cc(-c3csc(NC(=O)CCC(=O)NCCCN4CCC(C)CC4)n3)c(=O)oc12 13.6
Cc1ccc(Nc2ncnc3c2oc2ccccc23)cc1 8.79
Cc1ccc(N2C(=O)C(NC(=O)c3ccccc3)(C(F)(F)F)C3=C2CC(C)(C)CC3=O)cc1 (stereo not given) 1
COCCn1nnnc1C(CC(C)C)N1CCN(c2cccc(OC)c2)CC1 (stereo not given) 1.05
CC(C)(C)NC(=O)C[n+]1ccc(C(N)=O)cc1 1.06
O=C(NCC1CCCO1)c1cc(-c2ccccc2)on1 (stereo not given) 15.9
COc1ccc2c(c1)CCc1c(C(=O)NCC(C)C)noc1-2 10.1
Cc1ccc(N=C/C(C(=O)C(F)(F)F)=C(\O)c2ccco2)cc1Cl 9.74
C/C(=N\NC(=O)c1ccoc1C)c1cccnc1 1.54
CC(/C=N/NC(=O)c1cccs1)=C\c1ccco1 9.89
CC(=O)CSc1ncnc2c1cnn2-c1ccccc1 9.44
O=[N+]([O-])c1ccc(F)cc1OCc1nc(-c2cccs2)no1 7.67
Cc1ccccc1-c1nnc(SCc2ccccc2F)o1 12.6
CCCn1c(/C=C/c2ccccc2)nc2ccccc21 8.61
CCCCCNc1nc(-c2ccccc2)cs1 14.6
COc1ccc(-c2csc(-c3ccc(C(=O)O)cc3)n2)cc1 11.9
CC1=C/C(=N\OS(=O)(=O)c2ccccc2)C(C(C)C)=CC1=O 0.91
CCOc1ccc2ccccc2c1CNCCN1CCOCC1 1.11
COc1ccccc1-c1noc(-c2ccccc2)n1 8.4
CC(=O)Nc1ccc(-c2cn3cc(C)ccc3n2)cc1 8.51
CCOc1ccc(/C=N/n2c(SC)nnc2-c2ccccc2)cc1OCC 1.09
CC(=O)Oc1ccc(/C=N/NC(=S)Nc2ccccc2)cc1 13.1
O=C(Cc1ccccc1F)Nc1ccc(SC(F)F)cc1 8.46
Cc1nc(NC(=O)c2cccs2)ccc1Br 10.9
Cc1ccc(C(=O)Nc2ccc3nc(C)sc3c2)s1 9.29
O=C(NC(=S)Nc1cccc(-c2ccc(CO)o2)c1)c1cccs1 1.54
COC(=O)c1ccc2nc(NC(=O)C(C)C)sc2c1 14.7
CN(C)CCCN(C(=O)/C=C/c1cccs1)c1nc2c(F)cccc2s1 19.1 [at 15 µM]
CC1Cc2ccccc2N1C(=O)/C=C/c1cccc(F)c1 (stereo not given) 10.3
CN1C(=O)/C(=C/C=C2\SCCN2C)N(C)C1=S 8.39
O=C(/C=C/Sc1ccccc1)c1ccccc1 9.32
C=C(C(=O)c1ccccc1)C(C)C(=C)C(=O)c1ccccc1 7.83 [at 15 µM]
O=C(/C(C=Nc1ccc(Br)cc1)=C(/O)c1ccco1)C(F)(F)F 13.4
O=C(N/N=C\c1ccc(Oc2ccccc2)cc1)c1csnn1 8.95
Cc1cccc(/C(N)=N/OC(=O)c2ccco2)c1 12
O=C1/C(=C/c2cccs2)CCC1C1CCCC1 (stereo not given) 9.35
CC1=CC(c2ccccc2)=Nc2ccc(C)cc2N1 5.67
O=C(c1ccccc1)c1nnc(-c2ccccc2F)o1 12.5
COc1ccc(C2=NN(C(C#N)c3ccc(OC)cc3)C(c3ccccc3)C2)cc1 (stereo not given) 1.84
CN1CCN(Cc2nc3ccccc3c(=O)n2Cc2nc(-c3ccc4ccccc4c3)cs2)CC1 2.07
CCOc1ccc(-c2nc3ccccc3c(=O)o2)cc1 11.2
CCSc1ncc(/C=N/Nc2ccc(Cl)cc2)n1C 9.97
CCOC(=O)c1[nH]c2c(c1C)C(=O)CC(c1ccco1)C2 (stereo not given) 2.32
CCCC(O)(CCC)C(=O)NN(C(=O)CCl)c1ccccc1 1.74
O=C(O)CCCNC(=O)Nc1ccccc1 1.06
CC(C)c1cc(C(=O)Nc2cc(Cl)ccc2O)no1 8.04
O=c1[nH][nH]cc1C=Nc1ccccc1O 3.08
O=c1oc2cc(Cl)ccc2n1CSc1nc2ccccc2s1 11.7
CN1CCN(Cc2cc(Cl)c3cccnc3c2OC(=O)c2cccs2)CC1 11.5 [at 15 µM]
COC(=O)CSc1nc2ccc(C)cc2cc1C#N 13.8 [at 7.5 µM]
COCCNC(=O)c1cc(-c2cccs2)on1 11
CCOC(=O)CC(=O)CSc1nc2ccc(C)cc2cc1C#N 5.09
O=c1[nH]c(=O)n([C@H]2C[C@H](O)[C@@H](CO)O2)cc1C(F)(F)F 1.13
COc1cc(C(Nc2ccccn2)c2ccc3ccc(C)nc3c2O)cc(OC)c1O (stereo not given) 0.2
Cc1c(NC(=O)CSc2cccc3cccnc23)c(=O)n(-c2ccccc2)n1C 5.68 [at 15 µM]
CCOC(=O)C(C)On1c(-c2ccc(Cl)cc2)nc2ccc([N+](=O)[O-])cc21 (stereo not given) 1.48
Cc1ccc(COn2c(-c3ccc(Cl)cc3)nc3ccc([N+](=O)[O-])cc32)cc1 8.36
